Laboratory results published in the supplement of paper PMC11732987, “Enantioselective OTUD7B fragment discovery through chemoproteomics screening and high-throughput optimisation” (Communications Chemistry, 2025).

Tests used:
Test in all cases: log2 ratio of Biotin-Ahx-Ub-VS probe labelling (fragment/DMSO); higher = less target engagement (more negative = stronger competition), active = hit call of the paper (q ≤ 0.05, log2 ratio ≤ -1)
Details in all cases: compound concentration: 200 uM; treatment time: 3 h
USP34 = USP34 (UniProt Q70CQ2)
Chain of USP34 (Q70CQ2 whole entry, the tested form may be a part): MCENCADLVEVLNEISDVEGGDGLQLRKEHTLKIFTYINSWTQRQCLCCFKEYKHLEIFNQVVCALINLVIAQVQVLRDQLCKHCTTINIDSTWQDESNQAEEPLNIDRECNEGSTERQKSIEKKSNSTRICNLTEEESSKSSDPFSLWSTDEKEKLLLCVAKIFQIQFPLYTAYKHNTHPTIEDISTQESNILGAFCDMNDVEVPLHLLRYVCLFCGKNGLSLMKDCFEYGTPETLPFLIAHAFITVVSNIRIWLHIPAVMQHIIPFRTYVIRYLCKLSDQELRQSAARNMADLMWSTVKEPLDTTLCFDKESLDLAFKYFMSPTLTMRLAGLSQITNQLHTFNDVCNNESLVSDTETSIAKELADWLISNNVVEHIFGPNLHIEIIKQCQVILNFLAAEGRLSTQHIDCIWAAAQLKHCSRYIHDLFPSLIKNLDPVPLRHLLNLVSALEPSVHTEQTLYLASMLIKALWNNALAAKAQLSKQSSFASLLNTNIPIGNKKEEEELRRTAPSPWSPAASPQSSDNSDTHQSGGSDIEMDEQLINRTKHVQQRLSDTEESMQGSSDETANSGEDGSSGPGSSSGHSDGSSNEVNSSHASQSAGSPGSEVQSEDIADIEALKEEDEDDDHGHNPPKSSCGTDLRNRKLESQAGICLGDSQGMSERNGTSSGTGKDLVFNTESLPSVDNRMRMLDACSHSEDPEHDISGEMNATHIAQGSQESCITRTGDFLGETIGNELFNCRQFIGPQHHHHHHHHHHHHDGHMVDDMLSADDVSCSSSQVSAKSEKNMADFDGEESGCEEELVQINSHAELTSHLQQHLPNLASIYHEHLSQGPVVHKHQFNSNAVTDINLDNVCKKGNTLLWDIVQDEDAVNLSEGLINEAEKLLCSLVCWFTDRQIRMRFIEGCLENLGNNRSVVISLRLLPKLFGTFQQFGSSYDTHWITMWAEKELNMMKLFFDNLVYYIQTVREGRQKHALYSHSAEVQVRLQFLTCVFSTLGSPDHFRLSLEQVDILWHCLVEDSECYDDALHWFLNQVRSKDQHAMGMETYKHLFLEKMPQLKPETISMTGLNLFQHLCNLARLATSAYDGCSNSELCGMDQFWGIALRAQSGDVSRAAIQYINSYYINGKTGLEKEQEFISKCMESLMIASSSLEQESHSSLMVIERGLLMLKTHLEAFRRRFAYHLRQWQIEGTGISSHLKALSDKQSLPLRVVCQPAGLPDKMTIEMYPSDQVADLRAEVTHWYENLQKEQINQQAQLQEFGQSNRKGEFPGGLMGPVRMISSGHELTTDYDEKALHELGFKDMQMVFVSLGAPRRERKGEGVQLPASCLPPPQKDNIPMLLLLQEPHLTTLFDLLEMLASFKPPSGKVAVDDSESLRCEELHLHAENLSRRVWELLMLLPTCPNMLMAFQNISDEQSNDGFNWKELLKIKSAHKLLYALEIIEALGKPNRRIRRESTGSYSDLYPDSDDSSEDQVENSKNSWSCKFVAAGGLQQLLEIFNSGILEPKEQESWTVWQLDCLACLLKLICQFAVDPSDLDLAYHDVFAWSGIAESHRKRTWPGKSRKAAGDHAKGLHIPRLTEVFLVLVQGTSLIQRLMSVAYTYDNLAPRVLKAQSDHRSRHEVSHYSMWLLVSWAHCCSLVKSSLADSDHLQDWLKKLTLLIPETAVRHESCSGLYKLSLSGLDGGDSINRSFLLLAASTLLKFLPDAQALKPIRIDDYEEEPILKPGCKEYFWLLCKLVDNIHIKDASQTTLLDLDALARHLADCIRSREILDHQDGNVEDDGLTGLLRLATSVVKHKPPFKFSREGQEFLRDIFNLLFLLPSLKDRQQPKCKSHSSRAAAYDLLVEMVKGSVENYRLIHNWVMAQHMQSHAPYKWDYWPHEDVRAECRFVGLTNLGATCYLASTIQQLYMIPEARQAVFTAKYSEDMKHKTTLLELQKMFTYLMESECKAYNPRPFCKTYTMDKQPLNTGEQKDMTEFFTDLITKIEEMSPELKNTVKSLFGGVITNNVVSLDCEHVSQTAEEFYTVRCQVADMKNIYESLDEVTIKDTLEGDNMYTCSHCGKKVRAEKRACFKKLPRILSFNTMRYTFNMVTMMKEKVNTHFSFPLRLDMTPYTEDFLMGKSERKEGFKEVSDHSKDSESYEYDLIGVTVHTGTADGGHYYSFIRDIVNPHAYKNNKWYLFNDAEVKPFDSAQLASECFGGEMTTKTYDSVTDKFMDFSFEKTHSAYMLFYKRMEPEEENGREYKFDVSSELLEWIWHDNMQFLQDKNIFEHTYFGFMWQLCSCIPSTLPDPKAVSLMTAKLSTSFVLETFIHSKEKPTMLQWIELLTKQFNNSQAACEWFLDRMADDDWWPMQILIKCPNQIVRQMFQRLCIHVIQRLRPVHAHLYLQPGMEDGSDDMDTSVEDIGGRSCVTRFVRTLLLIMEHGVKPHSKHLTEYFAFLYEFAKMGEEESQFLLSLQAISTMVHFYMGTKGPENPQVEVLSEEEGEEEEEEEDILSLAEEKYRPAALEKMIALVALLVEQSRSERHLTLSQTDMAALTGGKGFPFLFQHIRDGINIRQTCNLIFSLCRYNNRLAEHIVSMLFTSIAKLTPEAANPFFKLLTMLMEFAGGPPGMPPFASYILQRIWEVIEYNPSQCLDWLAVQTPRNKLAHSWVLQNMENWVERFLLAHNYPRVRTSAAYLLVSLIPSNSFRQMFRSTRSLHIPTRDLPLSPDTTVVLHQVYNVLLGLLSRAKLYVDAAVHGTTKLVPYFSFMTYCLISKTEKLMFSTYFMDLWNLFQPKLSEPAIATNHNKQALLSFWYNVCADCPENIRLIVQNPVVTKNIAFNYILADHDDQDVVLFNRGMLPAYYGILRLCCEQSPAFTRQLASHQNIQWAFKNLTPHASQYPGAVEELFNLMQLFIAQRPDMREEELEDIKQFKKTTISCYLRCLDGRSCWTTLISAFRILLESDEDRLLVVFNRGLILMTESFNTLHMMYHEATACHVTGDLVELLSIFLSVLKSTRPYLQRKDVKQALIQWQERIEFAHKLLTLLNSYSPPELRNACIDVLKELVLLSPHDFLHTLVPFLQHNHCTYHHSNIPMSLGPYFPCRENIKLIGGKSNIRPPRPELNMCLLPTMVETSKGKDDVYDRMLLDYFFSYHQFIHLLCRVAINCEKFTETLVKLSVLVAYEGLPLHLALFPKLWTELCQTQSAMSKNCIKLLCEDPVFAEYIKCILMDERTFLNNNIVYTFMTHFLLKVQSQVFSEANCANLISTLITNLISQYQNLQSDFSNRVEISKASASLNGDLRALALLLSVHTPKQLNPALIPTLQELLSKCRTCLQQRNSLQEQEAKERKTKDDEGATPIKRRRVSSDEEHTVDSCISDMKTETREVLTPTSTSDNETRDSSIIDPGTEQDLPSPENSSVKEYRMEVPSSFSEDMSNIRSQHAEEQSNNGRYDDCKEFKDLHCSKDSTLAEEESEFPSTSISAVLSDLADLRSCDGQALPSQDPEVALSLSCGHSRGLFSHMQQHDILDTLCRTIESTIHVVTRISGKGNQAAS
Procedure, shortened: (§1)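 The table lists average log2 ratios of fragment over vehicle, from an unpaired t-test on global-median-normalised Spectronaut label-free quantities. Proteins with ≥2 unique peptides were used. Samples were HEK293T lysate (495 µg) treated in triplicate with fragment at 200 µM or vehicle for 3 h, then with Biotin-Ahx-Ub-VS (0.5 µM final) for 1 h, with labelled DUBs NeutrAvidin-enriched and run by diaPASEF LC-MS/MS.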

USP36 = target: T1, USP36 (UniProt Q9P275)
T1 sequence (whole entry): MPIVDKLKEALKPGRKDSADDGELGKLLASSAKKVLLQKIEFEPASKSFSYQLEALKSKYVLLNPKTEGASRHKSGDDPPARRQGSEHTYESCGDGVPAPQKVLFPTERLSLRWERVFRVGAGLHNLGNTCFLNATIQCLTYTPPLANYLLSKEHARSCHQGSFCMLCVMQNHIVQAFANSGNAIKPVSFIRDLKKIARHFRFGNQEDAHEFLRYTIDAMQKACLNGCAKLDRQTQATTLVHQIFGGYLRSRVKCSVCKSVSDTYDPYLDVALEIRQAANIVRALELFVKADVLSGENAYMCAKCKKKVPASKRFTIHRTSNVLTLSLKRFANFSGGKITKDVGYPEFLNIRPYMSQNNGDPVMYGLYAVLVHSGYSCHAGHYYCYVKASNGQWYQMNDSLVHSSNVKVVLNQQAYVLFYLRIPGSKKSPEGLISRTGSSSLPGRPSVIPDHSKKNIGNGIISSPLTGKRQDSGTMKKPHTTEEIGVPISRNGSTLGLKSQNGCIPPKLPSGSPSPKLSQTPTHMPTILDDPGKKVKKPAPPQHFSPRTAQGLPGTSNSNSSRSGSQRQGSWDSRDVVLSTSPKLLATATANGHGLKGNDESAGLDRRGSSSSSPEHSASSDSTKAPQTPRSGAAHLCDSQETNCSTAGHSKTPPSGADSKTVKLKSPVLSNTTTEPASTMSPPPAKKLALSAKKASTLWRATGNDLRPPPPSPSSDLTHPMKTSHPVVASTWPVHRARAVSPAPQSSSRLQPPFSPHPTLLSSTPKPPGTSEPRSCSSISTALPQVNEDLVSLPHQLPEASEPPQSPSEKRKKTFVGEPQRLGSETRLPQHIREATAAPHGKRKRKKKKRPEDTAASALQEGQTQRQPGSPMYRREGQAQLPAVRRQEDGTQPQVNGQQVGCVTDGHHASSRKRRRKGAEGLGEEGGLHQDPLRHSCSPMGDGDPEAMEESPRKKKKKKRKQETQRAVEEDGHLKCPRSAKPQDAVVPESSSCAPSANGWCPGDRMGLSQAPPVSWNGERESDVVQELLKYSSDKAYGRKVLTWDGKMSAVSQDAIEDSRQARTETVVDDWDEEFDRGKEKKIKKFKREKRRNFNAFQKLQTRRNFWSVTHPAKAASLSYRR
Procedure, shortened: as §1

USP38 = target: T2, USP38 (UniProt Q8NB14)
T2 sequence (whole entry): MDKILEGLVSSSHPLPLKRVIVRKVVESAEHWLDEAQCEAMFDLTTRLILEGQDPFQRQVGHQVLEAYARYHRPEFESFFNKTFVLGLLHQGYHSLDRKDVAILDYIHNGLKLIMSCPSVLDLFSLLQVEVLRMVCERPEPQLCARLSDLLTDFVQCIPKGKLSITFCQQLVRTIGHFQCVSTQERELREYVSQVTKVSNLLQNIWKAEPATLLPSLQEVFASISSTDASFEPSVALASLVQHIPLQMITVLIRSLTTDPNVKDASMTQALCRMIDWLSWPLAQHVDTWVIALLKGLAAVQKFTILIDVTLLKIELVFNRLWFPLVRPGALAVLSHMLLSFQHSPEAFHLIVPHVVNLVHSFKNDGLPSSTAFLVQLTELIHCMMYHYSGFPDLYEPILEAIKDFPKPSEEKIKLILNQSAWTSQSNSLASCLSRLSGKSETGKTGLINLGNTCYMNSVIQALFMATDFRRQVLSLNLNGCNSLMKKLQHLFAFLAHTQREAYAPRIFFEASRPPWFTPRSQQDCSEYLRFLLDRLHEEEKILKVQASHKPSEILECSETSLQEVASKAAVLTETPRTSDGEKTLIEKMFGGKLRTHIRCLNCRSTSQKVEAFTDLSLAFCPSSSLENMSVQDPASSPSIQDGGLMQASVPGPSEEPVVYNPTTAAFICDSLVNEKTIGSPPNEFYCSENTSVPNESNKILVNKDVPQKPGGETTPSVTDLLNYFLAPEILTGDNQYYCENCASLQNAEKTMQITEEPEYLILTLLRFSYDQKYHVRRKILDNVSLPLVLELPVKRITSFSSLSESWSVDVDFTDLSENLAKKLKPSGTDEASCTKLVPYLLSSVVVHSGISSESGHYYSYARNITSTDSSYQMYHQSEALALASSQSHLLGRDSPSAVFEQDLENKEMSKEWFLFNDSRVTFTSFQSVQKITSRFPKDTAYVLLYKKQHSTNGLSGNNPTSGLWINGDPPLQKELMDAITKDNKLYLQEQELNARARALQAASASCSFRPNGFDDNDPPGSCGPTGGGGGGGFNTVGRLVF
Procedure, shortened: as §1

USP39 = target: T3, USP39 (UniProt Q53GS9)
T3 sequence (whole entry): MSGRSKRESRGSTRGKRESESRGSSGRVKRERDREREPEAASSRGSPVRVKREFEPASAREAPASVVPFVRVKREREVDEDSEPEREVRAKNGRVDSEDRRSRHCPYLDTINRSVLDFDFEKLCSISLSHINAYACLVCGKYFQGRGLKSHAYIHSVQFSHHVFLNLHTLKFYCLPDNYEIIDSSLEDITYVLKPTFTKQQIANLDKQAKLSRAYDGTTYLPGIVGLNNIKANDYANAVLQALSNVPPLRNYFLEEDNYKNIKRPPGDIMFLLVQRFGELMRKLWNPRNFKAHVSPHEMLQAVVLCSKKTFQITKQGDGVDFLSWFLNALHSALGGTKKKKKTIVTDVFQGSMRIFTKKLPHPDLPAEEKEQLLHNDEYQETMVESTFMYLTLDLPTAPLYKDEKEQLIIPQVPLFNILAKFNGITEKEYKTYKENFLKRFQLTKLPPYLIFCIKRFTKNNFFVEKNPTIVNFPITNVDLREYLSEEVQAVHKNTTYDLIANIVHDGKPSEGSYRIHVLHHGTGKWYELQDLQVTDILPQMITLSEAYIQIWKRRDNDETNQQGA
Procedure, shortened: as §1

USP4 = target: T4, USP4 (UniProt Q13107)
T4 sequence (whole entry): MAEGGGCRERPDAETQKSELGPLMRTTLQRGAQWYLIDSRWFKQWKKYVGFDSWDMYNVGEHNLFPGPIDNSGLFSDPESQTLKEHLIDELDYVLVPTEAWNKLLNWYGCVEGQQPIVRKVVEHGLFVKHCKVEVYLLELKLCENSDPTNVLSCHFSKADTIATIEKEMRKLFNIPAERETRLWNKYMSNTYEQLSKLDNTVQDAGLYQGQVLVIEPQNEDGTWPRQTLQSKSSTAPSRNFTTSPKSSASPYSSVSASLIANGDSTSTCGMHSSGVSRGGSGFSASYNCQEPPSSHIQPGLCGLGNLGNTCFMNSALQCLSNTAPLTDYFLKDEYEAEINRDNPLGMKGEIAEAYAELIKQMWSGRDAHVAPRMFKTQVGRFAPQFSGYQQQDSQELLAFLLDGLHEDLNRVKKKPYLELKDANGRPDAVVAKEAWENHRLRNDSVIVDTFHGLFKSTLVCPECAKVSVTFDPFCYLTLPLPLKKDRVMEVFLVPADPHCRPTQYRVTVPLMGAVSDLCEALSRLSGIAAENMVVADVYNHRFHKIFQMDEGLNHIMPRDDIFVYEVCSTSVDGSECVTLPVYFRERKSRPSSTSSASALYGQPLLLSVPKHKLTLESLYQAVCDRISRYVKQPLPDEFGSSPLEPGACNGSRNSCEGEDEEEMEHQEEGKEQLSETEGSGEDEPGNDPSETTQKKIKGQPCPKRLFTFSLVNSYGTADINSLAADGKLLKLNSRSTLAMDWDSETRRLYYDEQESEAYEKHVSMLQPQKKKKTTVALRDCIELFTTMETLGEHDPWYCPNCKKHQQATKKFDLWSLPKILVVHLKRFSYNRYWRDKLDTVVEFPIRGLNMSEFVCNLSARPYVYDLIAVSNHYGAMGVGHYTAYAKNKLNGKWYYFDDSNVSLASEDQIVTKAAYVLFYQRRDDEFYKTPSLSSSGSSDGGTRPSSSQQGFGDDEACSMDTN
Procedure, shortened: as §1

Measured: log2 ratio of Biotin-Ahx-Ub-VS probe labelling

C/C(=C\CNC(=O)CCl)c1cnn(C)c1.Cl
inactive: USP34 -0.267 | USP36 -0.266 | USP38 -0.227 | USP39 0.0033 | USP4 -0.395
